Results on 39 compounds are retold here after PubChem BioAssay AID1069 (NMMLSC, 2008).

The test can be described thus: activators of LNCaP cell differentiation, retest, confirmation, side scatter shift, flow cytometry (AID 1069).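 Further: LNCaP human prostate cancer cells in low-serum medium with charcoal-stripped FBS; percent of cells with raised granularity gated so DMSO controls show 10%.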 As to conditions: 4 d, stronger effect = higher value. Background: In flow cytometry, cells or beads pass a laser one at a time.

The source made the active and inactive calls.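 How the source made its calls: active means high combined rank on largest and smallest cell-count-weighted shift across three tests, rank score above 45, floors 50 and 25 (some results past the limit were not filed as active); inactive means the rest.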

In the case of `CN1C(=O)c2ccc(S(=O)(=O)c3ccc(C(=O)O)cc3)cc2C1=O`, the side scatter shift is 7.2% (inactive) (at 100 µM) and 5.75% (side scatter shift, at 10 µM).

With `COc1ccc2nc(NC(=O)C(NS(=O)(=O)c3cccs3)C(C)C)sc2c1` (stereo not drawn), the side scatter shift is, setting by setting: (at 100 µM) 35.8% (inactive); (side scatter shift, at 10 µM) 3.1%.

With `CCN1CCN(C(c2cccs2)C(C)NS(=O)(=O)c2ccc(Br)cc2)CC1` (stereo not drawn), the side scatter shift was 82.4% (inactive) (at 100 µM) and 17.8% (side scatter shift, at 10 µM).

Consider `CCOc1ccc(C(=O)Nc2ccc(Cl)cn2)cc1Cl`, for which the side scatter shift by setting is: (at 100 µM) 22% (inactive); (side scatter shift, at 10 µM) 2.75%.

For the compound `COc1ccc(CCNC(=O)C2CCCN(Cc3nc(-c4cccc(Cl)c4)oc3C)C2)cc1OC` (stereo not drawn), the side scatter shift was 28.6% (inactive) (at 100 µM) and 3.85% (side scatter shift, at 10 µM).

With `O=C(Nc1ccc2oc(Cc3ccc(Cl)cc3)nc2c1)c1cccnc1`, the side scatter shift (at 100 µM) is 17.6% (inactive) and the side scatter shift (side scatter shift, at 10 µM) came to 6.7%.

With `CCN(CC)CCCNc1oc(-c2cccc(Cl)c2)nc1C#N`, the side scatter shift is 21.9% (inactive) (at 100 µM) and 32.5% (side scatter shift, at 10 µM).

Take `CCOC(=O)c1c(C)[nH]c(C(=O)COC(=O)C2CC2C)c1C` (stereo not drawn): the side scatter shift was 24.3% (active) (at 100 µM) and 44.6% (side scatter shift, at 10 µM).

On to `Cc1oc(-c2ccccc2F)nc1CN1CCC(C(=O)NCCC2=CCCCC2)CC1`, for which the side scatter shift reads like this: (at 100 µM) 29.4% (inactive); (side scatter shift, at 10 µM) 17.8%.

In the case of `CCn1c(=S)ccc2ccc(OC)cc21`, the side scatter shift (at 100 µM) is 12.9% (inactive) and the side scatter shift (side scatter shift, at 10 µM) turned out to be 1.95%.

As for `COC(=O)C1=C(C)N=c2s/c(=C/c3cccs3)c(=O)n2C1c1cccs1` (stereo not drawn), the side scatter shift by setting is: (at 100 µM) 32.8% (inactive); (side scatter shift, at 10 µM) 12.7%.

As for `CCOC(=O)C1=C(C)Nc2nc(SC)nn2C1c1ccc(C(=O)OC)cc1` (stereo not drawn), the side scatter shift reads like this: (at 100 µM) 7.7% (inactive); (side scatter shift, at 10 µM) 7.15%.

As for `Cc1cc(C)c2c(=O)n(CC(=O)NCCCN3CCN(c4ccccc4F)CC3)sc2n1`, the side scatter shift (at 100 µM) is 20% (inactive) and the side scatter shift (side scatter shift, at 10 µM) amounted to 6.8%.

On to `COCCn1c(=O)[nH]c2cc(C(=O)NCCCN3CCN(c4ccc(F)cc4)CC3)ccc2c1=O`, for which the side scatter shift (at 100 µM) was 37.9% (inactive) and the side scatter shift (side scatter shift, at 10 µM) stood at 6.5%.

Turning to `Cc1ccc(OCC(O)Cn2c(=N)n(CCN3CCCCC3)c3ccccc32)cc1` (stereo not drawn), the side scatter shift runs as follows: (at 100 µM) 23.1% (active); (side scatter shift, at 10 µM) 65.5%.

With `O=C(CSc1nc2sc3c(c2c(=O)n1-c1ccccc1)CCCC3)NCc1ccco1`, the side scatter shift is 24% (inactive) (at 100 µM) and 4.3% (side scatter shift, at 10 µM).

As to `CCN(CC)CC(=O)Nc1ccc(-c2nc3cc(NC(=O)CN(CC)CC)ccc3o2)cc1`, the side scatter shift by setting is: (at 100 µM) 0% (active); (side scatter shift, at 10 µM) 42%.

Turning to `O=C1c2ccccc2C(Nc2ccc3c(c2)OCO3)N1Cc1ccc2c(c1)OCO2` (stereo not drawn), the side scatter shift runs as follows: (at 100 µM) 23.6% (inactive); (side scatter shift, at 10 µM) 6.65%.

As for `COc1cc(C(=O)NCc2nnc(SCC(=O)NCc3ccccc3)o2)cc(OC)c1OC`, the side scatter shift by setting is: (at 100 µM) 9.6% (inactive); (side scatter shift, at 10 µM) 7.7%.

On to `CCN(CCNC(=O)C1CCCN(Cc2nc(-c3ccc(OC)cc3)oc2C)C1)c1ccccc1` (stereo not drawn), for which the side scatter shift is 27.8% (inactive) (at 100 µM) and 35.5% (side scatter shift, at 10 µM).

`O=C(NCCCN1CCN(c2ccccc2F)CC1)C1CCCN(S(=O)(=O)c2cnc[nH]2)C1` (stereo not drawn): the side scatter shift was 7.3% (inactive) (at 100 µM) and 4.1% (side scatter shift, at 10 µM).

Regarding `Cc1cccc(-c2nsc(SCC(=O)Nc3nccs3)n2)c1`, the side scatter shift was 68.1% (active) (at 100 µM) and 6.2% (side scatter shift, at 10 µM).

For `COC(=O)c1cc(-c2ccccc2)sc1NC(=O)c1cc(C)on1`, the side scatter shift is, setting by setting: (at 100 µM) 70% (inactive); (side scatter shift, at 10 µM) 13.2%.

Take `COc1ccc(CCNC(=O)C2CCN(Cc3nc(-c4ccccc4F)oc3C)CC2)cc1OC`: the side scatter shift (at 100 µM) is 9% (inactive) and the side scatter shift (side scatter shift, at 10 µM) worked out at 8.85%.

For the compound `Cc1ccc2c(c1)c1c(n2CC(O)Cn2c(C)nc3ccccc32)/C(=N\O)CCC1` (stereo not drawn), the side scatter shift runs as follows: (at 100 µM) 18.8% (inactive); (side scatter shift, at 10 µM) 10.1%.

Regarding `CC(=O)c1cccc(NC2c3ccccc3C(=O)N2Cc2ccc3c(c2)OCO3)c1` (stereo not drawn), the side scatter shift is 24% (inactive) (at 100 µM) and 4.25% (side scatter shift, at 10 µM).

As to `COc1ccc(N2CCN(CCCNC(=O)c3cc4sccc4n3C)CC2)cc1`, the side scatter shift by setting is: (at 100 µM) 51.6% (active); (side scatter shift, at 10 µM) 6.5%.

For the compound `O=S1(=O)C=C(Sc2nc3ccccc3s2)c2ccccc21`, the side scatter shift is 7.7% (inactive) (at 100 µM) and 17.9% (side scatter shift, at 10 µM).

As for `CCC(=O)N(Cc1ccco1)c1nc(-c2cc(OC)ccc2OC)cs1`, the side scatter shift runs as follows: (at 100 µM) 13.2% (inactive); (side scatter shift, at 10 µM) 9.2%.

For the compound `CCc1ccc(CNC(=O)CN2C(=O)COc3ccccc32)cc1`, the side scatter shift runs as follows: (at 100 µM) 9% (inactive); (side scatter shift, at 10 µM) 5.7%.

In the case of `Oc1ccccc1CNc1nc2ccccc2n1CCN1CCCCC1`, the side scatter shift was 22.7% (inactive) (at 100 µM) and 12.2% (side scatter shift, at 10 µM).

On to `Cn1nc(-c2ccc(Cl)cc2)c2cc(C(=O)NCCCN3CCOCC3)sc21`, for which the side scatter shift reads like this: (at 100 µM) 63.6% (active); (side scatter shift, at 10 µM) 27.4%.

Regarding `COc1ccc(Cc2n[nH]c(=O)c3ccccc23)cc1OC`, the side scatter shift reads like this: (at 100 µM) 5.3% (inactive); (side scatter shift, at 10 µM) 5.7%.

Turning to `CCCS(=O)(=O)N1CCCC(C(=O)NCCCN2CCN(c3ccc(F)cc3)CC2)C1` (stereo not drawn), the side scatter shift is, setting by setting: (at 100 µM) 8.2% (inactive); (side scatter shift, at 10 µM) 12.3%.

Turning to `CCOC(=O)c1ccccc1NC(=O)Cn1c(-c2nonc2N)nc2ccccc21`, the side scatter shift reads like this: (at 100 µM) 30.6% (active); (side scatter shift, at 10 µM) 27.1%.

`COC(=O)c1ccc2c(=O)n(Cc3ccco3)c(SCC(=O)Nc3ccc(C)c(Cl)c3)nc2c1`: the side scatter shift (at 100 µM) is 21% (inactive) and the side scatter shift (side scatter shift, at 10 µM) is 10.6%.

With `Cn1cc(CNC(=O)C2c3ccccc3Oc3ccccc32)cn1`, the side scatter shift (at 100 µM) is 7.3% (inactive) and the side scatter shift (side scatter shift, at 10 µM) was 3%.

On to `CC1(C)CC(=O)c2cc(OCC(=O)NCCCN3CCN(c4ccc(F)cc4)CC3)ccc2O1`, for which the side scatter shift by setting is: (at 100 µM) 5.9% (inactive); (side scatter shift, at 10 µM) 15.1%.

With `CCOC(=O)C1CCN(c2nc3ccccc3nc2C(C#N)C(=O)OCCOC)CC1` (stereo not drawn), the side scatter shift is, setting by setting: (at 100 µM) 11.8% (inactive); (side scatter shift, at 10 µM) 3.1%.
